# Laboratory results reported in PubChem BioAssay.
# Records with an inconclusive call do not appear. This is one part of the list. Active and inactive are the calls of the source. Unless noted, no stated cut-off is given here; in the data, active means binding response below about 72% or above about 130%; inactive means in between.
# Experiments:
# [1] = target: Regulator of G-protein signaling 16 (Homo sapiens) (UniProt O15492); assay: small molecules altering RGS protein interactions with GNAO1 – biochemical, multiplexed beads, flow cytometry, RGS4/7/8/16/19, primary screen (AID 1504); details: multiplexed bead flow cytometry, measured here: RGS16 interaction, at 10 µM;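 further: fluorescently labeled Galpha-o bound to GDP with aluminium fluoride binding biotinylated RGS beads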
# [2] = target: Regulator of G-protein signaling 19 (Homo sapiens) (UniProt P49795); assay: as above; details: multiplexed bead flow cytometry, measured here: RGS19 interaction, at 10 µM
# [3] = target: Regulator of G-protein signaling 7 (Homo sapiens) (UniProt P49802); assay: as above; details: multiplexed bead flow cytometry, measured here: RGS7 interaction, at 10 µM
# [4] = target: Regulator of G-protein signaling 8 (Homo sapiens) (UniProt P57771); assay: as above; details: multiplexed bead flow cytometry, measured here: RGS8 interaction, at 10 µM
# [5] = interference with biotin-avidin bead interaction – biochemical, flow cytometry, bead-based, counter-screen for RGS protein interaction modulators (AID 1783;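 active means inhibition above 50%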;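 further: median green fluorescence of gated singlet beads compared with DMSO control wells; 0% = DMSO wells and 100% = complete loss of bead fluorescence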); details: streptavidin beads, fluorescein-biotin binding; at 10 µM, stronger effect = higher value
# [6] = target: Guanine nucleotide-binding protein G(o) subunit alpha (Homo sapiens) (UniProt P09471); assay: retest of RGS8-Galphao interaction hits – biochemical, multiplexed bead flow cytometry, single concentration, confirmation (AID 1836); details: bead-based flow cytometry RGS8-Galphao binding, fluorescence; at 10 µM; actives lie on both sides;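 further: Galphao activated as GDP AlF4 complex before binding bead RGS8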
# Chain of Guanine nucleotide-binding protein G(o) subunit alpha (Homo sapiens) (P09471 whole entry, looked up): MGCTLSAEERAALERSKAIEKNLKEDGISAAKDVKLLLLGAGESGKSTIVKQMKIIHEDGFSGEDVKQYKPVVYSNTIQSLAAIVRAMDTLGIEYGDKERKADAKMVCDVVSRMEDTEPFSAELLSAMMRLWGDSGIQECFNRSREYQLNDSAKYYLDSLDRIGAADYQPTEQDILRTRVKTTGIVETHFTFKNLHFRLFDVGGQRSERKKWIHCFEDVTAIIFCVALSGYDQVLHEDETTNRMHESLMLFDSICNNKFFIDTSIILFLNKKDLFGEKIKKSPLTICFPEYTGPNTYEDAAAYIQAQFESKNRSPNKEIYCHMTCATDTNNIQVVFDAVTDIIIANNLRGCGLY
# [7] = target: Guanine nucleotide-binding protein G(o) subunit alpha (Homo sapiens) (UniProt P09471); assay: retest of RGS7-Galphao interaction hits – biochemical, multiplexed bead flow cytometry, single concentration, confirmation (AID 1837; in the data active means response below about 75% or above about 130%; inactive means in between;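 further: fluorescent Galphao activated with GDP and aluminum fluoride binding bead-coupled RGS7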); details: bead-based flow cytometry RGS7-Galphao binding; at 10 µM; actives lie on both sides
# [8] = target: Regulator of G-protein signaling 16 (Homo sapiens) + Guanine nucleotide-binding protein G(o) subunit alpha (Homo sapiens) (UniProt O15492+P09471); assay: RGS16 and Galphao interaction regulators – biochemical, single concentration, multiplexed bead flow cytometry, confirmation (AID 1838; in the data active means response below about 74% or above about 130%; inactive means in between;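 further: Galphao activated as the GDP aluminium fluoride complex binding bead-coupled RGS16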); details: bead-based flow cytometry, at 10 µM, actives lie on both sides
# Chain of Regulator of G-protein signaling 16 (Homo sapiens) + Guanine nucleotide-binding protein G(o) subunit alpha (Homo sapiens) (O15492 whole entry, looked up): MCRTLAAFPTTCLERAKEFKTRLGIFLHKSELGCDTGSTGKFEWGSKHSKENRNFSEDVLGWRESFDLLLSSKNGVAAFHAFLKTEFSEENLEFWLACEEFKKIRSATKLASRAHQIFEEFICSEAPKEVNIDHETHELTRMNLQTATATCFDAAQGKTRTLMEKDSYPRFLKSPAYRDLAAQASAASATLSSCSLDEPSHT
# Chain of Regulator of G-protein signaling 16 (Homo sapiens) + Guanine nucleotide-binding protein G(o) subunit alpha (Homo sapiens) (P09471 whole entry, looked up): as the sequence (P09471 whole entry, looked up) above
# [9] = target: Guanine nucleotide-binding protein G(o) subunit alpha (Homo sapiens) (UniProt P09471); assay: RGS4 and Galphao interaction regulators – biochemical, single concentration, multiplexed bead flow cytometry, confirmation (AID 1840; in the data active means binding response below about 74% or above about 130%; inactive means in between); details: at 10 µM, actives lie on both sides
# [10] = target: Guanine nucleotide-binding protein G(o) subunit alpha (Homo sapiens) + Regulator of G-protein signaling 19 (Homo sapiens) (UniProt P09471+P49795); assay: RGS19 interaction with Gαo, hit retest – biochemical, single point, multiplexed bead flow cytometry, confirmation (AID 1841; in the data active means response below about 50% or above about 160%; inactive means in between;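 further: 100% = no compound control and 0% = blank background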); details: bead-based flow cytometry RGS19-Galphao binding; at 10 µM; actives lie on both sides
# Chain of Guanine nucleotide-binding protein G(o) subunit alpha (Homo sapiens) + Regulator of G-protein signaling 19 (Homo sapiens) (P09471 whole entry, looked up): as above
# Chain of Guanine nucleotide-binding protein G(o) subunit alpha (Homo sapiens) + Regulator of G-protein signaling 19 (Homo sapiens) (P49795 whole entry, looked up): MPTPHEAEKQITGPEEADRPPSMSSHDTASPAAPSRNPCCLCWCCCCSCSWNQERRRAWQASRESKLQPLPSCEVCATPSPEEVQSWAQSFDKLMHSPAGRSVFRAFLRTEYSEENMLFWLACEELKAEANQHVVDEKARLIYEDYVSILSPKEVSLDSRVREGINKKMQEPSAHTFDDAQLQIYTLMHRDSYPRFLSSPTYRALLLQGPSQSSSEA
# [11] = rapamycin-like changes in RPL19A-GFP expression – cell-based, S. cerevisiae, multiplex flow cytometry, primary screen (AID 1862; in the data active means percent of DMSO control GFP below about 86%;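 further: lower values mimic rapamycin by blocking the RPL19A rise seen in DMSO cells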); details: S. cerevisiae RPL19A-GFP strain, flow cytometry fluorescence, 3 h; at 10 µM; stronger effect = lower value
# [12] = TOR pathway GLN3 branch reporter MEP2-GFP changes – S. cerevisiae, multiplex flow cytometry, primary screen (AID 1867;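 active means GFP response, as percent of the DMSO control, above the screen-wide mean plus 3 SD, about 139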;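 further: median GFP channel fluorescence of barcode-gated MEP2-GFP cells measured by flow cytometry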); details: S. cerevisiae MEP2-GFP strain, 3 h, at 10 µM, stronger effect = higher value, 100% means same as DMSO wells
# [13] = TOR pathway RTG branch CIT2 reporter changes – S. cerevisiae, GFP fusion, multiplex flow cytometry, primary screen (AID 1870;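 active means percent response above a set limit, the screen-wide mean plus 3 SD, cut at about 130% in these data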;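 further: barcoded CIT2-GFP strain pooled with four other GFP strains with rapamycin as positive control; median GFP fluorescence per well over plate mean of DMSO wells so 100% = DMSO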); details: S. cerevisiae CIT2-GFP expression, 3 h, at 10 µM, stronger effect = higher value
# [14] = TOR pathway LAP4-GFP level changes – S. cerevisiae, multiplex flow cytometry, primary screen (AID 1873;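 active means GFP signal, as percent of the solvent control, above the screen mean plus 3 SD, about 149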); details: S. cerevisiae LAP4-GFP expression, 3 h, at 10 µM, stronger effect = higher value
# [15] = yeast AGP1-GFP level changes, GLN3 branch – cell-based, multiplex flow cytometry, S. cerevisiae, primary screen (AID 1887;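 active means GFP signal above the screen-wide mean plus 3 SD, that is over about 124.5% of the solvent control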;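 further: AGP1-GFP fusion strain of S. cerevisiae within a five-strain barcoded multiplex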); details: 3 h, at 10 µM, stronger effect = higher value
# [16] = hit retest on RPL19A-GFP reporter strain – cell-based, S. cerevisiae, flow cytometry, cherry picks, mother/daughter gates, confirmation (AID 2270;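 active means GFP response below 50% of the DMSO control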); details: 3 h, at 10 µM, stronger effect = lower value, 100 = same GFP as DMSO wells
# [17] = yeast TOR pathway reporter LAP4-GFP change – cell-based, cherry picks, flow cytometry, mother/daughter gates, confirmation (AID 2271;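 active means GFP response above 150% of the DMSO control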;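 further: ratio of sample to DMSO plate mean so 100% equals DMSO level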); details: S. cerevisiae LAP4-GFP strain, 3 h, at 10 µM, stronger effect = higher value, 100 means same as DMSO control
# [18] = TOR pathway reporter MEP2-GFP, retest of hits – S. cerevisiae, flow cytometry GFP, cherry picks, confirmation (AID 2272;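 active means GFP response above 150% of the DMSO control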;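 further: ratio of well signal to plate DMSO mean so 100% equals DMSO level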); details: S. cerevisiae MEP2-GFP strain, 3 h, at 10 µM, stronger effect = higher value
# [19] = TOR pathway CIT2 reporter hit retest – S. cerevisiae, GFP fusion, cherry picks, mother/daughter gates, confirmation (AID 2274;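 active means GFP response above 150% of the DMSO level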); details: S. cerevisiae CIT2-GFP strain, flow cytometry, 3 h, at 10 µM, stronger effect = higher value
# [20] = reduced mouse 2C T cell binding to pMHC/ICAM-1 vesicles – MLPCN validation set, flow cytometry, LFA-1/ICAM-1 modulator project, pilot screen (AID 2523;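 active means response below a set limit, under 55% cells CD8-positive and vesicle-bound, and CD8 cells' 90th-percentile brightness under 279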;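 on vesicle binding response: mean PE anti-B7-1 fluorescence of CD8+ cells relative to row control; 100% = QL9-loaded vesicles with DMSO vehicle in the same plate row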); details: 2C mouse CD8+ T cells, at 7 µM, stronger effect = lower value; double positive events: measured here: CD8+/vesicle+ event percentage
# [21] = measured here: daughter cell gate
# [22] = measured here: mother cell gate
# [23] = measured here: daughter cell gate response
# [24] = measured here: mother cell gate response
compound,measurement,setting,value
CCCCOC(=O)Cn1c(=N)n(CCN(CC)CC)c2ccccc21,RGS16–Galpha-o binding response,[1],0%
same,RGS19–Galpha-o binding response,[2],-255%
same,RGS7–Galpha-o binding response,[3],165%
same,RGS8–Galpha-o binding response,[4],127%
same,inhibition,[5],-1.7% (inactive)
same,binding response (% of control),[6],101% (inactive)
same,response (percent of control binding),[7],95.7% (inactive)
same,response (% of control binding),[8],101% (inactive)
same,binding response (% of control),[9],97.5% (inactive)
same,response (percent of control binding),[10],101% (inactive)
O=C(/C=C/c1ccccc1)c1ccccc1,percent of DMSO control GFP,[11],92.8% (inactive)
same,GFP response vs DMSO,[12],139% (inactive)
same,percent response of DMSO control,[13],96.6% (inactive)
same,GFP response vs DMSO,[14],79.8% (inactive)
same,"GFP response, % of DMSO",[15],87.5% (inactive)
same,GFP response vs DMSO,[16],98% (inactive)
same,GFP response vs DMSO,[16]; [21],100%
same,GFP response vs DMSO,[16]; [22],97.1%
same,GFP response relative to DMSO,[17],97.7% (inactive)
same,GFP response relative to DMSO,[17]; [23],96.5%
same,GFP response relative to DMSO,[17]; [24],94.6%
same,GFP response vs DMSO,[18],104% (inactive)
same,"GFP response, % of DMSO",[19],102% (inactive)
same,"GFP response, % of DMSO",[19]; [21],106%
same,"GFP response, % of DMSO",[19]; [22],99.1%
same,double positive events,[20],68%
same,vesicle binding response,[20],126% (inactive)
COc1ccccc1NC(=O)CCCc1c[nH]c2ccccc12,RGS16–Galpha-o binding response,[1],109%
same,RGS19–Galpha-o binding response,[2],78.4%
same,RGS7–Galpha-o binding response,[3],312%
same,RGS8–Galpha-o binding response,[4],85%
same,inhibition,[5],2.9% (inactive)
same,binding response (% of control),[6],95.7% (inactive)
same,response (percent of control binding),[7],89.4% (inactive)
same,response (% of control binding),[8],97.2% (inactive)
same,binding response (% of control),[9],92.5% (inactive)
same,response (percent of control binding),[10],92.9% (inactive)
CN(C)CCN(Cc1ccccc1)c1ccccn1,percent of DMSO control GFP,[11],94.8% (inactive)
same,GFP response vs DMSO,[12],140% (active)
same,percent response of DMSO control,[13],97.9% (inactive)
same,GFP response vs DMSO,[14],85.3% (inactive)
same,"GFP response, % of DMSO",[15],93.3% (inactive)
same,GFP response vs DMSO,[16],96.8% (inactive)
same,GFP response vs DMSO,[16]; [21],98.1%
same,GFP response vs DMSO,[16]; [22],97.9%
same,GFP response relative to DMSO,[17],101% (inactive)
same,GFP response relative to DMSO,[17]; [23],99.2%
same,GFP response relative to DMSO,[17]; [24],99.3%
same,GFP response vs DMSO,[18],100% (inactive)
same,"GFP response, % of DMSO",[19],98.3% (inactive)
same,"GFP response, % of DMSO",[19]; [21],99.1%
same,"GFP response, % of DMSO",[19]; [22],98.5%
same,double positive events,[20],62.3%
same,vesicle binding response,[20],269% (inactive)
O=C(NCc1ccc(F)cc1)C1CCC(CNc2c(N3CCOCC3)c(=O)c2=O)CC1 (configuration not stated),RGS16–Galpha-o binding response,[1],3.97%
same,RGS19–Galpha-o binding response,[2],357%
same,RGS7–Galpha-o binding response,[3],-657%
same,RGS8–Galpha-o binding response,[4],8.33%
same,inhibition,[5],0% (inactive)
same,binding response (% of control),[6],101% (inactive)
same,response (percent of control binding),[7],100% (inactive)
same,response (% of control binding),[8],98.7% (inactive)
same,binding response (% of control),[9],101% (inactive)
same,response (percent of control binding),[10],98.1% (inactive)
COc1ccccc1CCNC(=O)CSc1nnc2ccc(-c3cccnc3)nn12,inhibition,[5],-0.7% (inactive)
same,binding response (% of control),[6],100% (inactive)
same,response (percent of control binding),[7],103% (inactive)
same,response (% of control binding),[8],101% (inactive)
same,binding response (% of control),[9],101% (inactive)
same,response (percent of control binding),[10],107% (inactive)
C[C@H]1C[C@@H]2[C@H]([C@@H](O)C[C@@]3(C)[C@H]2CC[C@]3(O)C(=O)CO)[C@@]2(C)C=CC(=O)C=C12,percent of DMSO control GFP,[11],85.8% (active)
same,GFP response vs DMSO,[12],145% (active)
same,percent response of DMSO control,[13],93.9% (inactive)
same,GFP response vs DMSO,[14],80.3% (inactive)
same,"GFP response, % of DMSO",[15],83.6% (inactive)
same,GFP response vs DMSO,[16],96.6% (inactive)
same,GFP response vs DMSO,[16]; [21],96.6%
same,GFP response vs DMSO,[16]; [22],96.6%
same,GFP response relative to DMSO,[17],103% (inactive)
same,GFP response relative to DMSO,[17]; [23],102%
same,GFP response relative to DMSO,[17]; [24],99.3%
same,GFP response vs DMSO,[18],105% (inactive)
same,"GFP response, % of DMSO",[19],99.7% (inactive)
same,"GFP response, % of DMSO",[19]; [21],99.1%
same,"GFP response, % of DMSO",[19]; [22],98.5%
same,double positive events,[20],77.3%
same,vesicle binding response,[20],227% (inactive)
